{"source": "PubChem BioAssay AID794", "about": "(The Scripps Research Institute Molecular Screening Center, 2007)", "note": "The other results are listed elsewhere or left out. Calls of active or inactive are those of the source. Cut-off read from the data, not from the text of the source: active = inhibition above about 19%; inactive = the rest.", "data": [{"molecular_target": "Focal adhesion kinase 1 (Homo sapiens) (UniProt Q05397)", "sequence (Q05397 whole entry, looked up)": "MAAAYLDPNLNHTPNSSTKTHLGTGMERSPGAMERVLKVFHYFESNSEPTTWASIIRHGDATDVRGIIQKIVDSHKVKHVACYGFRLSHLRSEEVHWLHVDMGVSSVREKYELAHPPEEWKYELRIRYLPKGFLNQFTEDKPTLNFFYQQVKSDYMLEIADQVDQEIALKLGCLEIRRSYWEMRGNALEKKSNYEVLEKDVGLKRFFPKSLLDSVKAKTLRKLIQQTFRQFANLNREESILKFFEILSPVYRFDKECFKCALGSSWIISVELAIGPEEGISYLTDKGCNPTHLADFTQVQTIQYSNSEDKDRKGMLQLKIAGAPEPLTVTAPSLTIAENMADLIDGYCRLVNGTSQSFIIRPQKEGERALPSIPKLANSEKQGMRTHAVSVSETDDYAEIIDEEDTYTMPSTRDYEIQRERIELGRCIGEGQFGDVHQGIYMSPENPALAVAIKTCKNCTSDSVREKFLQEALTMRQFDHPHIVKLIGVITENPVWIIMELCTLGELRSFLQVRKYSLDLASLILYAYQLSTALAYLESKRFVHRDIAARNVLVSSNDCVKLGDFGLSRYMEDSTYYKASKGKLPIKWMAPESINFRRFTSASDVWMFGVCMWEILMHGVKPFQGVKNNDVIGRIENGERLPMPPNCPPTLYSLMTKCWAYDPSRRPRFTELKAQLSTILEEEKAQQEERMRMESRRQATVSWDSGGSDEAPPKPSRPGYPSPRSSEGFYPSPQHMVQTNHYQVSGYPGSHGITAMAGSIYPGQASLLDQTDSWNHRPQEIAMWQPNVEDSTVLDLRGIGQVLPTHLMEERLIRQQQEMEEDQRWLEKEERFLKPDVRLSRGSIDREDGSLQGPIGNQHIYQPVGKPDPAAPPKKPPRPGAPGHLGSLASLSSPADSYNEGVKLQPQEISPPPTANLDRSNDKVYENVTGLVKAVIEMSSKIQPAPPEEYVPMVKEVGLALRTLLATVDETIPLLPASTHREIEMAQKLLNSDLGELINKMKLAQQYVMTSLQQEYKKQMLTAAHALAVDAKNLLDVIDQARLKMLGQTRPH", "assay": "human PTK2 activity blockers, single-point recheck – biochemical, confirmation (AID 794)", "conditions": "FAK kinase biochemical inhibition assay; at 7 µM; active compounds read high", "values": [{"smiles": "Fc1ccc(-c2ccc(-c3nn4c(-c5ccco5)nnc4s3)o2)cc1", "inhibition": "5.37% (inactive)"}, {"smiles": "Cn1cccc1C(=O)Nc1nccs1", "inhibition": "7.79% (inactive)"}, {"smiles": "Cc1ccc(-n2nc3ccc(NC(=O)/C=C/c4ccco4)cc3n2)cc1C", "inhibition": "5.82% (inactive)"}, {"smiles": "Cc1cc(NC(=O)c2cnn3cccnc23)n(-c2ccccc2)n1", "inhibition": "13.6% (inactive)"}, {"smiles": "Oc1ccccc1/C=N/n1c(-c2cccs2)n[nH]c1=S", "inhibition": "8.74% (inactive)"}, {"smiles": "CC(=O)c1ccc(Cc2ncc(C(F)(F)F)cc2Cl)s1", "inhibition": "-0.34% (inactive)"}, {"smiles": "CCc1ccc2nc3sc(C(=O)Nc4nnc(CC)s4)c(N)c3cc2c1", "inhibition": "16.1% (inactive)"}, {"smiles": "COc1cc(N=Cc2c(O)[nH]c3ccccc23)cc(OC)c1OC", "inhibition": "56.3% (active)"}, {"smiles": "CCc1ccccc1NC(=O)CSc1nnc([C@@H](NC(=O)OC(C)(C)C)C(C)CC)o1", "note": "(stereo partly specified)", "inhibition": "-1.72% (inactive)"}, {"smiles": "O=C(Nc1ccc(-n2ccnc2P(=O)(O)c2ccccc2)cc1)c1ccccc1Br", "inhibition": "16.2% (inactive)"}, {"smiles": "Clc1ccccc1CSc1nnc(-c2ccco2)c(-c2ccco2)n1", "inhibition": "8.81% (inactive)"}, {"smiles": "CCN(CC)S(=O)(=O)c1ccc2c3c(cccc13)C(=O)S2", "inhibition": "14.7% (inactive)"}, {"smiles": "Cc1cccn2c(=O)c3cc(C(=O)N4COCC4(C)C)n(C)c3nc12", "inhibition": "6.3% (inactive)"}, {"smiles": "COCCn1c(C)cc(C(=O)CSc2ncnc3sc4c(c23)CCC4)c1C", "inhibition": "4.05% (inactive)"}, {"smiles": "Cc1cc2cc3c(N)[nH]nc3nc2cc1C", "inhibition": "20.5% (active)"}, {"smiles": "O=[N+]([O-])c1ccc(Oc2ccc(F)cc2Br)c2ccncc12", "inhibition": "6.15% (inactive)"}]}]}
